Source: PubChem (National Center for Advancing Translational Sciences (NCATS))
An excerpt weighted towards active compounds, which were near 18% of everything screened.
TDP1 block – blocks human tyrosyl-DNA phosphodiesterase 1; recombinant TDP1, AlphaScreen DNA substrate cleavage; AID 485290; Potency, µM (series often up to 130 µM), usual class: inhibitors; Q9NUW8; actives 0.28% (n = 350,000); further: nearly all actives have a fitted effect of over 40% in size
Target sequence (Q9NUW8 whole entry, looked up): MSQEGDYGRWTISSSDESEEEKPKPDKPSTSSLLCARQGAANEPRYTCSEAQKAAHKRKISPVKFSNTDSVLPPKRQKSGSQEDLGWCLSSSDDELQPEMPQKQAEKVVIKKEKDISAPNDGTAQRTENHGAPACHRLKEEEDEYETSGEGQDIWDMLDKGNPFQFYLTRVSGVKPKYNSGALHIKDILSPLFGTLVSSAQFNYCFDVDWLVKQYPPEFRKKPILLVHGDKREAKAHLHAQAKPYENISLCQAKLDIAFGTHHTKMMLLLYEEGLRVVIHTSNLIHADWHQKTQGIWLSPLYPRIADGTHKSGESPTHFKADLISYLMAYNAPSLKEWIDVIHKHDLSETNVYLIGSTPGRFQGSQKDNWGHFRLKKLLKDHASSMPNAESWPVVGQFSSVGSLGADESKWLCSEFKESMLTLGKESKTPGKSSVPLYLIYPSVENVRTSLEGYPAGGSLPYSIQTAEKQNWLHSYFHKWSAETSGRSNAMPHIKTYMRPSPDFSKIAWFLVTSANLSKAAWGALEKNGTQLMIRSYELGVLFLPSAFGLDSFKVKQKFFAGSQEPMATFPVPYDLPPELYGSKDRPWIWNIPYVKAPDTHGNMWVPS
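Signal: AlphaScreen proximity between streptavidin donor and anti-FITC acceptor beads on intact substrate. Reaction: Tdp1 1 nM, substrate 15 nM final, 5 min RT after 15 min compound preincubation.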
TDP1 cell noCPT – qHTS for Inhibitors of human tyrosyl-DNA phosphodiesterase 1 (TDP1): qHTS in cells in absence of CPT; DT40 Tdp1-/- hTDP1 cells, no CPT, ATP luminescence, 48 h; Potency, µM (doses to about 46.2 µM), actives largely listed as inhibitors; actives 15% (n = 420,000); further: nearly all actives have a fitted effect of over 55% in size
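DT40 Tdp1-/-;hTDP1 cells, no CPT (DMSO vehicle only), 400 cells/well; compounds pin-transferred; ≥48 hr, 37 °C; CellTiter-Glo 30 min RT dark, luminescence read.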
Six1-Eya2 blk – Six1/Eya2 interaction inhibition. Q15475+O00167. actives 0.56% (n = 360,000). AlphaScreen GST-Six1/His-Eya2 binding, biochemical; stronger effect = lower value. AID 651725. activity change, % (concentration not given with the values); in the data active means activity change below about -65%; inconclusive means mostly about -30% to -63%
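GST-Six1 + His-Eya2 (5X stock: 250/500 nM); Tris pH 8.0, 300 mM NaCl, 0.05% BSA, 0.02% Tween 20; GSH donor/Ni acceptor beads; 1 h 37 °C dark; AlphaScreen readout.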
CtBP-E1A inh – CtBP/E1A binding inhibition; AlphaScreen GST-E1A/His-CtBP binding, 1536-well; stronger effect = lower value; activity change, % (test concentration not listed); actives 0.49% (n = 340,000); AID 651724; in the data active means activity change below about -65%; inconclusive means mostly about -30% to -63%
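AlphaScreen with 125 nM GST-E1A and 125 nM His-CtBP (5X stocks) in Tris pH 8.0, 300 mM NaCl, BSA, Tween 20, TCEP. Compounds preincubated 2 h at 37 deg C, then glutathione donor/nickel acceptor beads added for 1 h at 37 deg C in dark.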
IL-1B inflam inh – inhibitors of inflammasome signaling (IL-1 beta secretion) | THP-1 LPS/ATP IL-1B secretion, AlphaLISA, 16 h; stronger effect = lower value | activity change, % at 57.5 µM | actives 4.7% (n = 360,000); in the data active means activity change below about -50%; inconclusive means mostly about -30% to -49%
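THP-1 cells pretreated 1 hr with compounds (up to 57.5 uM final), then stimulated with LPS (250 ng/mL final) plus ATP (1.25 mM final); secreted IL-1B measured by AlphaLISA after 16 hr, decreased signal indicating inhibition.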
TDP1 cell CPT – growth inhibition of DT40 Tdp1-/-;hTDP1 cells with camptothecin (screen for TDP1 inhibitors) | chicken DT40 Tdp1-/-;hTDP1 cells + 20 nM CPT, ATP luminescence, 48 h | Potency, µM (top dose mostly 46.2 µM), actives largely listed as inhibitors | actives 12% (n = 420,000); further: nearly all actives have a fitted effect of over 55% in size
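Chicken DT40 Tdp1-/- cells complemented with human TDP1, 400 cells/well, exposed to compounds plus 20 nM camptothecin for at least 48 h at 37 C; viability read as ATP content by CellTiter-Glo luminescence.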
A number is an active result; . = inactive; ? = inconclusive; / = no result shown; [ ] = dose if it differs, or a comment. Unless noted, the call rests on the fitted dose curve; in most records, active means well fitted curve in the direction sought with a large enough effect; inconclusive means small, poorly fitted or top-dose-only effect, or another doubt; inactive means no such curve, though single readings can be large; an effect the other way counts as inactive or inconclusive.

SMILES | TDP1 block | TDP1 cell noCPT | Six1-Eya2 blk | CtBP-E1A inh | IL-1B inflam inh | TDP1 cell CPT
CC(=O)NC(C)c1nc2ccccc2n1Cc1ccccc1Cl (stereo not given) | . | ? | / | / | / | ?
C#C[C@]1(OC(C)=O)CC[C@H]2[C@@H]3CCC4=CC(=O)CC[C@@H]4[C@H]3CC[C@@]21C | . | 11.9µM | / | / | / | 8.41µM
CN(C)CCNC(=O)c1cccc(-c2cc(NC=O)c3ncc(-c4cccc(C(F)(F)F)c4)n3c2)c1 | / | 5.2µM | . | . | -109 | 3.3µM
O=S(=O)(c1ccccc1)N1CCN=C1SCc1ccc(Cl)cc1 | / | 18.4µM | . | / | . | ?
CCOC(=O)CN1C(=O)S/C(=C\c2ccc(-c3ccc(C(=O)O)c(Cl)c3)o2)C1=O | 8.9µM | . | . | . | ? | .
COc1ccc(-c2cn3c(n2)sc2cc(C(=O)NCc4ccccc4)ccc23)cc1 | . | ? | / | / | / | ?
CSc1ncc(CN2CCN(C3CCN(C(C)C)CC3)C(CCO)C2)cn1 (stereo not given) | . | . | . | . | . | .
O=c1c2cnn(-c3ccccc3)c2nc(-c2cccs2)n1-c1cccc(Cl)c1 | . | 9.2µM | . | . | . | 15µM
Cc1ccc(Cn2c(CO)cnc2SCC(=O)Nc2ccc(C)c(Cl)c2)cc1 | . | 23µM | / | / | / | 18µM
COc1ccc(/C=C/c2ccc3cccc(O)c3n2)c(OC)c1OC | / | 10µM | . | / | -91 | 9.2µM
Cc1ccc(C)c(NC(=S)N/N=C2\CCc3ccccc32)c1 | . | 21µM | . | . | . | ?
O=S(=O)(Cc1ccc(Cl)cc1)N1CCN(Cc2ccc3c(c2)OCO3)CC1 | . | . | . | . | . | .
O=C(OCc1nnc(-c2ccc(Cl)cc2)o1)c1ccc(=O)n(Cc2ccccc2)n1 | . | . | . | . | . | .
Cc1ccccc1-c1csc(C(C)(O)c2ccccc2)n1 (stereo not given) | / | . | . | . | . | .
CCN(CC)C(=O)n1cnc(-c2ccccc2)c1-c1ccccc1 | . | ? | . | . | . | ?
CC[C@]12c3[nH]c4cc(CCC(=O)N(C)C)ccc4c3CCN1C(=O)[C@@H](CC(=O)NC/C=C(\C)CCC=C(C)C)C[C@@H]2C(=O)N1CCN(C(=O)c2ccco2)CC1 | . | 5.8µM | . | . | . | 10µM
O=S(=O)(c1ccccc1)N1CCN=C1SCc1cccc(Cl)c1 | . | 20.6µM | . | . | . | ?
COc1ccc(C(=O)C2CCCN(Cc3c(C)[nH]c4ccccc34)C2)c(OC)c1 (stereo not given) | . | / | / | / | / | /
Cc1cc(NC(=O)CSc2nc(C3CCCCC3)nc3ccccc23)no1 | . | ? | . | . | . | ?
COc1ccc(C2C(C(=O)c3ccccc3)=C(C)Nc3nc4ccccc4n32)cc1OC (stereo not given) | . | 15µM | . | . | . | ?
COc1cc2ncnc(NCc3cc(F)ccc3F)c2cc1OC | / | ? | . | . | . | .
Cc1ccc(C)c(CN2CCC(CNC(=O)CCc3nnc4ccc(N5CCCCC5)nn34)CC2)c1 | . | . | . | / | . | .
O=C(CC1C[C@H](C(=O)N2CCOCC2)[C@@]2(CCC3CCCC3)c3[nH]c4ccccc4c3CCN2C1=O)NCCN1CCOCC1 (stereo not given in full) | . | ? | . | . | . | ?
Oc1c(C(c2ccc(F)cc2)N2CCOCC2)sc2nc(-c3ccco3)nn12 (stereo not given) | . | . | / | / | / | .
CCCNC(=S)N1CCN(c2nc(C)nc3sc4c(c23)CCCC4)CC1 | . | ? | . | . | -74 | ?
SMILES | TDP1 block | TDP1 cell noCPT | Six1-Eya2 blk | CtBP-E1A inh | IL-1B inflam inh | TDP1 cell CPT
Cc1ccc(S(=O)(=O)N2CCC(C(=O)OCC(=O)NCc3ccco3)CC2)cc1C | / | . | . | . | . | .
CC1(C)Cc2c(c(N3CCCCC3)[nH]c(=S)c2C#N)CS1 | . | . | . | . | . | .
CN(CC(=O)Nc1ccccc1Cl)C(=O)Cn1cnc2ccc(Cl)cc2c1=O | . | . | . | . | . | .
COCCNC(=O)c1ccc2c(c1)ncn2-c1cc(C)ccc1OC | . | . | / | / | / | .
COc1ccc(OC)c(N(CC(=O)NC2CCCC2)S(=O)(=O)c2ccc(OC)c(OC)c2)c1 | . | 15µM | . | . | . | 15µM
Cn1c(Cc2ccccc2)nnc1SCC(=O)Nc1ccc2c(c1)OCCO2 | . | . | . | . | . | .
O=C(/C=C/c1cn(-c2ccccc2)nc1-c1cccnc1)N1CCCCC1 | . | 18.4µM | . | . | . | ?
CCN(CC)C(=O)[C@H]1C[C@H](CC(=O)NCCCN(C)C)C(=O)N2CCc3c([nH]c4cc(CCC(=O)N(C)C)ccc34)[C@]12C | . | . | . | . | . | .
CCn1cc(C(=O)NCc2ccc(C)cc2)c(=O)c2cc(S(=O)(=O)N(C)C3CCCCC3)ccc21 | . | ? | / | / | / | ?
CSc1nc(-c2ccccc2F)c(C#N)c(=O)n1C | . | . | . | . | . | .
CCOC(=O)c1ccc(S(=O)(=O)N2CCC(C(=O)NCC3COc4ccccc4O3)CC2)cc1 (stereo not given) | / | 23µM | . | . | . | 21µM
CN1CCCc2ccccc21 | / | . | / | / | / | .
Cc1ccc(S(=O)(=O)NNc2nc3ccccc3nc2C(F)(F)F)cc1 | . | 18µM | . | . | . | ?
COc1ccc(CCN2C(=O)CSC2c2cccc([N+](=O)[O-])c2)cc1OC (stereo not given) | / | ? | . | . | . | ?
CCN1CCOC(CC(=O)Nc2ccc([N+](=O)[O-])cc2)C1=O (stereo not given) | . | ? | . | . | . | 15µM
Cc1ccc(C2C(C(=O)c3sc(C)nc3C)=C(O)C(=O)N2CCN2CCOCC2)o1 (stereo not given) | . | . | . | . | . | .
Cc1cccnc1C(NC(=O)C1CCN(Cc2ccc(Oc3ccccc3)cc2)CC1)c1ccc(F)cc1 (stereo not given) | / | ? | . | . | -67 | 23µM
CC(C)(C)c1ccc(C(=O)NC(=S)Nc2nc3c(s2)CCCC3)cc1 | . | 29µM | . | . | ? | 26µM
CCn1cc(/C=C/c2cc[n+](C)cc2)c2ccccc21 | / | 1.03µM | . | / | . | 0.326µM
CCCn1ccc2c(OCC(=O)NCc3ccccc3Cl)cccc2c1=O | . | 23.1µM | / | / | / | ?
COc1ccccc1C(=O)N=Nc1c(O)[nH]c2ccc([N+](=O)[O-])cc12 | . | 23µM | ? | / | . | ?
CC(=O)c1cc2c(cc1NC(=O)C1CC=CCC1C(=O)O)OCO2 (stereo not given) | . | ? | . | . | . | .
CCCCN(Cc1ccco1)C(=O)c1cc2c(=O)[nH]c3ccc(C)cc3c2s1 | . | ? | . | . | . | ?
CCCn1c2ccccc2c2cnn(CC(=O)NCCc3ccccc3)c(=O)c21 | . | ? | / | / | / | 23.1µM
CCN(CC)S(=O)(=O)c1ccc(/C=C/C(=O)OCC(=O)Nc2cccnc2Cl)cc1 | . | . | . | . | . | .
Cc1cccc2c(=O)[nH]c3c(-c4nc(-c5ccc(Cl)cc5)cs4)c(O)cn3c12 | / | 7.1µM | / | / | / | 4µM
